From PubChem BioAssay AID434931 (National Center for Advancing Translational Sciences (NCATS), 2010) come the findings set out here.

Inconclusive results are not listed. The source made the active and inactive calls. Calls follow the shape of the dose curve; as a rule, active = well fitted inhibition curve with a large enough effect; inconclusive = small, poorly fitted or top-dose-only effect, or another doubt; inactive = no such curve, though single readings can be large or run the other way.

In the assay the target is Neuropeptide S receptor (Homo sapiens) (UniProt Q6W5P4). The assay can be described thus: Confirmation Concentration-Response Assay for Antagonists of the Neuropeptide S Receptor: Robust Characterization of Calcium Signal Transduction. As to conditions: CHO-NPSR cells, NPS-induced calcium fluorescence (FDSS); series mostly up to 31.6 µM.
Chain of Neuropeptide S receptor (Homo sapiens) (Q6W5P4 whole entry, looked up): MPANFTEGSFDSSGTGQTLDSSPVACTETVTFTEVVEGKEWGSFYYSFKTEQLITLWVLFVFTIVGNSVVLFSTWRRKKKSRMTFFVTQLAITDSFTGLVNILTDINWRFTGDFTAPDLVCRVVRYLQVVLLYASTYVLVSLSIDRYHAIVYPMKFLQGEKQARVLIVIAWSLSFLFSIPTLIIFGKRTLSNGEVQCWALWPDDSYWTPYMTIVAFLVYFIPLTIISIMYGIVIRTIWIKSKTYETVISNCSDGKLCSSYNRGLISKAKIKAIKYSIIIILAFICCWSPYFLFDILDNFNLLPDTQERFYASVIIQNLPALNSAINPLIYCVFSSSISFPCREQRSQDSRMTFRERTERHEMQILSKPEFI
Turning to `Cc1nc2ccccn2c1C(O)(c1ccccc1)c1ccccc1`, the Potency was 11.3 µM (active). `COc1cccc(C2c3c(ncn(-c4ccccn4)c3=N)Oc3ccc4ccccc4c32)c1` (centres undefined): the Potency is 4.92 µM (active). Consider `COc1ccc(C2c3ccccc3Oc3ncn(CCN4CCOCC4)c(=N)c32)cc1OC` (centres undefined), for which the Potency is 0.619 µM (active). With `COc1ccc(C2c3c(ncn(CCCc4ccccc4)c3=N)Oc3ccc4ccccc4c32)cc1OC` (centres undefined) the figure was 3.91 µM (active); with `O=C(CCc1ccccc1)Nc1ncnc2c1C(c1ccccc1)c1c(ccc3ccccc13)O2` (centres undefined), 1.96 µM (active). The result for `COc1ccc(C2c3c(ncn(CCN4CCOCC4)c3=N)Oc3ccc4ccccc4c32)cc1OC` (centres undefined) reads 0.438 µM (active); that for `COc1ccccc1C1c2c(ncn(-c3ccccc3)c2=N)Oc2ccc3ccccc3c21` (centres undefined), 4.92 µM (active); that for `COc1cccc(C2c3c(ncn(-c4cccnc4)c3=N)Oc3ccc4ccccc4c32)c1` (centres undefined), 1.74 µM (active). The result for `N=c1c2c(ccn1CCc1ccccc1)Oc1ccc3ccccc3c1C2c1ccccc1` (centres undefined) reads 0.492 µM (active); that for `COc1cccc(C2c3c(ncn(-c4ccc(C)cc4)c3=N)Oc3ccc4ccccc4c32)c1` (centres undefined), 2.46 µM (active).

Regarding `CCOc1ccc(C2c3c(ncn(-c4ccccc4)c3=N)Oc3ccc4ccccc4c32)cc1OCC` (centres undefined), the Potency was 2.46 µM (active). With `COc1cccc(C2c3c(ncn(Cc4cccs4)c3=N)Oc3ccc4ccccc4c32)c1` (centres undefined) the figure was 3.1 µM (active); with `O=C(Nc1ncnc2c1C(c1ccccc1)c1c(ccc3ccccc13)O2)c1ccccc1` (centres undefined), 4.92 µM (active); with `N=c1c2c(ncn1-c1ccccc1)Oc1ccc3ccccc3c1C2c1ccc2c(c1)OCO2` (centres undefined), 0.619 µM (active). Turning to `COc1cccc(C2c3c(ncn(-c4ccc(C#N)cc4)c3=N)Oc3ccc4ccccc4c32)c1` (centres undefined), the Potency is 1.39 µM (active). `COc1cccc(C2c3c(ncn(-c4ccc(F)cc4)c3=N)Oc3ccc4ccccc4c32)c1` (centres undefined): the Potency is 2.2 µM (active). The result for `COc1ccc(-n2cnc3c(c2=N)C(c2cccc(OC)c2)c2c(ccc4ccccc24)O3)cc1` (centres undefined) reads 1.74 µM (active); that for `N=c1c2c(ccn1CCCc1ccccc1)Oc1ccc3ccccc3c1C2c1ccccc1` (centres undefined), 3.48 µM (active); that for `N=c1c2c(ccn1-c1ccccc1)Oc1ccc3ccccc3c1C2c1ccccc1` (centres undefined), 0.22 µM (active). With `COc1cccc(C2c3c(ncn(CCN4CCOCC4)c3=N)Oc3ccc4ccccc4c32)c1` (centres undefined) the figure was 1.74 µM (active); with `CCOC(=O)CCC(=O)Nc1ncnc2c1C(c1ccccc1)c1c(ccc3ccccc13)O2` (centres undefined), 1.24 µM (active).

Take `CCOC(=O)CC(=O)Nc1ncnc2c1C(c1ccccc1)c1c(ccc3ccccc13)O2` (centres undefined): the Potency was 0.552 µM (active). The result for `CCOC(=O)CCCC(=O)Nc1ncnc2c1C(c1ccccc1)c1c(ccc3ccccc13)O2` (centres undefined) reads 2.2 µM (active); that for `O=C(c1ccccc1)N(C(=O)c1ccccc1)c1ncnc2c1C(c1ccccc1)c1c(ccc3ccccc13)O2` (centres undefined), 0.438 µM (active). Regarding `S=P(c1ccccc1)(c1ccccc1)c1c[n+](C/C=C/c2ccccc2)c2ccccn12`, the Potency was 0.0318 µM (active).

As to `COc1ccc(C2c3c(nc(C)[nH]c3=O)Oc3ccc4ccccc4c32)cc1OC` (centres undefined), the Potency result is “inactive”. With `N=c1c2c(ccn1CCCCc1ccccc1)Oc1ccc3ccccc3c1C2c1ccccc1` (centres undefined) the entry was “inactive”; with `Nc1ncnc2c1C(c1ccccc1)c1c(ccc3ccccc13)O2` (centres undefined), 0.139 µM (active). Take `COc1cccc(C2c3c(ncn(-c4cccc(C)c4)c3=N)Oc3ccc4ccccc4c32)c1` (centres undefined): the Potency is 3.91 µM (active).
